Compounds with a hit are over-represented: about 9.4% of the library has one in this group of screens.
SMN2 splice up: enhancers of SMN2 splice variant expression; HEK293 SMN2-luciferase splicing reporter, luminescence, 30-36 h; Potency, µM (titrated, usually from 46.1 µM), without a hit: top-dose activity change, positive = activation, actives largely listed as activators; actives 2.8% (n = 210,000); further: % of control where 0% means no effect; nearly all actives have a fitted effect of over 55% in size
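qHTS luciferase splicing reporter: luminescence rises when SMN2 exon 7 is included in transfected HEK293 cells. Compound exposure lasted 30-36 h at 37C, with 4.5 mM final sodium butyrate as control, followed by a ONE-Glo read.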
Rab9 prom act: activators of Rab9 promoter; Potency, µM (titrated, usually from 9.22 µM), for the others: at the highest dose activation, negative = inhibition, hits mostly activators; Huh7 Rab9 promoter-luciferase reporter, luminescence, 24 h; AID 485297; actives 2.8% (n = 320,000); further: % of control where 0% means no effect; nearly all actives have a fitted effect of over 60% in size
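Rab9 promoter-driven luciferase in stably transfected Huh7 cells; 1500 cells/well rested 2 h, exposed to compound in DMSO for 24 h at 37 °C, 5% CO2. Luminescence read 10 min after adding luciferase reagent at ambient temperature.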
ELG1 repair inh: ELG1-dependent DNA repair inhibition; HEK293T ELG1-luciferase reporter, luminescence, 16 h; DNA damage induced by 5-fluorouridine; Potency, µM (doses to about 46.1 µM), inactives show at the highest dose activity change, negative = inhibition, usual class: inhibitors; actives 2.3% (n = 330,000); AID 504467; further: on the % scale 0 is the no-effect control and ±100 the full control effect; nearly all actives have a fitted effect of over 55% in size
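Reporter activity after DNA damage by 5-fluorouridine is monitored. Compound-treated cells incubate 16 hr at 37 °C, then ONE-Glo is added for 30 min before luminescence reading.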
NPC1 prom act: activators of NPC1 promoter. Huh7 NPC1 promoter luciferase reporter, 24 h. Potency, µM (titrated, usually from 9.22 µM), inactives show at the highest dose activation, most hits filed as activators. actives 2.4% (n = 320,000); further: % of control where 0% means no effect; nearly all actives have a fitted effect of over 60% in size
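Stable NPC1-promoter luciferase Huh7 line; cpd (DMSO) 24 h, 37 °C, 5% CO2; Amplite luciferase reagent 10 min RT; luminescence readout. qHTS format.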
ELG1 genotox: induces genotoxicity in HEK293T cells with luciferase-tagged ELG1. HEK293T ELG1-luciferase reporter, luminescence, 16 h. Potency, µM (highest dose often 46 µM), for the others: top-dose activity change, positive = activation, actives largely listed as activators. actives 1.3% (n = 330,000); further: % of control where 0% means no effect; nearly all actives have a fitted effect of over 60% in size
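Luminescence read-out: rising ELG1-luciferase signal, reflecting elevated ELG1 protein under genetic stress, flags genotoxic compounds. Cells were treated for 16 hr at 37 °C before ONE-Glo detection.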
FLuc modulator: counter-screen for miR-21 project: firefly luciferase inhibitors or activators; actives 6.9% (n = 360,000); P08659; Potency, µM (titrated, usually from 57.5 µM), without a hit: at the top dose activity change, negative = inhibition, most hits filed as inhibitors; purified FLuc, Km substrates, luminescence inhibition;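 further: plate controls were vehicle for no effect and reference inhibitor for full effect; nearly all actives have a fitted effect of over 55% in size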
Target sequence (P08659 whole entry, looked up): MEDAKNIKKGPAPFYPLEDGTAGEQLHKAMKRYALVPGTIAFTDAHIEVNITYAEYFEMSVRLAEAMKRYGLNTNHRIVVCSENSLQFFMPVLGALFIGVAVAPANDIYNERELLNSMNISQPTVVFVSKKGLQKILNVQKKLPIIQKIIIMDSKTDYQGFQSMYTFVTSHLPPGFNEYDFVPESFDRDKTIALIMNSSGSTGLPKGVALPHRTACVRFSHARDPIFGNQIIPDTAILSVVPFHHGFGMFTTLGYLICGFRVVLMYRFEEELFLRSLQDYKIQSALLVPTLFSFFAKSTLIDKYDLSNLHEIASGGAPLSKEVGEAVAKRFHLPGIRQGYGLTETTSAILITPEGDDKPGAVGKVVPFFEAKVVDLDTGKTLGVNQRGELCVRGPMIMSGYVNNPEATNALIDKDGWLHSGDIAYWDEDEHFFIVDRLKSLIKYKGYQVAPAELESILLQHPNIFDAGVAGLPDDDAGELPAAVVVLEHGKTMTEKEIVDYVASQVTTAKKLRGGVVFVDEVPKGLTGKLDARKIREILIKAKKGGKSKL
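Biochemical qHTS of compounds, final roughly 60 µM downward over six points, against 10 nM purified firefly luciferase using Km concentrations of substrates (10 uM D-luciferin, 10 uM ATP) in Tris acetate pH 7.5 buffer; luminescence output.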
The depositor's hits bear a star; ? = inconclusive; . = not tested or not shown; [ ] = dose if it differs, or a comment. The call rests on the fitted dose curve; in most records, active means well fitted curve in the direction sought with a large enough effect; inconclusive means small, poorly fitted or top-dose-only effect, or another doubt; inactive means no such curve, though single readings can be large; an effect the other way counts as inactive or inconclusive. Potency means the concentration at half of the fitted maximal effect.

SMILES	SMN2 splice up	Rab9 prom act	ELG1 repair inh	NPC1 prom act	ELG1 genotox	FLuc modulator
COC(=O)c1ccc(Sc2ccc(C)cc2)c(N)c1	-16%	24%	?	15%	3%	19µM*
Brc1ccc2ncnc(Nc3cccc4ccccc34)c2c1	-71%	-5%	2%	10%	-1%	-8%
Cc1nc(-c2ccc(S(=O)(=O)Nc3ccc(OC(F)(F)F)cc3)cc2)co1	.	.	.	.	.	-6%
COc1cc(Cl)ccc1OCc1cc(C(=O)NCCCN2CCCC2=O)no1	.	4%	6%	3%	1%	21µM*
CC(=O)c1cccc(NC(=O)CCCN2C(=O)COc3ccc(C)cc32)c1	-3%	.	.	.	.	2%
COc1ccc(C(=O)Nc2nnc(SCC(=O)NC3CC3)s2)cc1	.	2.5µM*	?	1.4µM*	?	1.2µM*
CCOC(=O)c1ccc(N/C=C/C(=O)c2ccc(OC)cc2)cc1	-9%	1%	?	-1%	7%	0%
CCN(CC)c1ccc(/C=N/n2nnnc2N)c(O)c1	?	18%	28%	20%	19%	?
COc1ccc(CNC(=O)Cn2ccc3cc(S(=O)(=O)N4CCCCCC4)ccc32)cc1OC	.	.	.	.	.	-8%
c1ccc(CSc2nc3ccccc3[nH]2)cc1	.	0.79µM*	?	0.79µM*	?	3.4µM*
O=C(O)c1cc(N/N=C/c2c[nH]c3ccccc23)ccc1Cl	.	1.6µM*	?	2µM*	?	6.7µM*
CCN(CCn1cccn1)C(=O)CCc1nnc(C2(c3ccc(Cl)cc3)CCC2)o1	.	?	?	28%	18%	17µM*
CCCn1ccc2c(OCC(=O)Nc3ccc(F)cc3F)cccc2c1=O	.	.	.	.	.	4%
COc1ccc(NC(=S)Nc2ccccc2)cc1	-2%[9.22 µM]	14%	?	-1%	3%	-19%
O=c1c2ccccc2nc(/C=C/c2ccc(O)cc2)n1CCc1ccccc1	-29%	1%	23µM*	7%	-12%	-26%
C=CCNC(=O)N1CCCC(C(=O)c2cccc(OC(C)C)c2)C1 (stereo not given)	.	3.5µM*	?	?	?	17µM*
CCC(Sc1ncnc2c1nnn2-c1ccc(F)cc1)C(=O)OC (stereo not given)	7%	?	?	?	?	5.4µM*
Cc1ccc2nc(-c3ccc(NC(=O)COc4c(C)ccc(C)c4C)cc3)sc2c1	?	.	.	.	.	19µM*
Oc1c(N=NC(=S)Nc2ccccc2F)c2ccccc2n1Cc1cccc(Cl)c1	-37%	-5%	?	-9%	-6%	0%
O=C(NC(=S)NC1CCCCCCCCCCC1)c1cccnc1	0%	3%	19%	0%	4%	0%
COc1ccccc1-c1nc(SCC(=O)Nc2ccc(C)c(C)c2)n[nH]1	-26%	.	.	.	.	?
CC1=NN(c2ccccc2)C(=O)/C1=C/c1ccc[nH]1	10µM*	3%	?	16%	?	17µM*
Cc1ccc(-c2nn[nH]n2)cc1Cl	.	-5%	0%	1%	2%	17µM*
O=C(Oc1ccccc1)c1ccc(COC(=O)c2cnccn2)cc1	6%	0%	-18%	0%	11%	?
C/C(=N\NC(=O)COc1ccc([N+](=O)[O-])cc1)c1ccco1	.	-3%	13%	-1%	0%	0%
CCn1c(C)cc(/C=C2/SC(=S)NC2=O)c1C	?	?	?	?	?	4.8µM*
Cc1ccn2c(Nc3ccc(C(C)C)cc3)c(-c3cccs3)nc2c1	5%	.	.	.	.	?
COC(=O)c1ccc(NC(=O)CC2C(=O)N(c3cccc(OC)c3)C(=O)N2Cc2ccco2)cc1 (stereo not given)	.	.	.	.	.	-13%
COC(=O)c1cccc(NC(=O)NC23CC4CC(CC(C4)C2)C3)c1	11%	24%	?	21%	?	9.5µM*
CCOC(=O)c1c(C)nc(C)c(C(=O)OCC)c1-c1ccccc1	16µM*	2.2µM*	?	4µM*	19%	6µM*

Screening data from PubChem.
